# Laboratory results from the supplement of paper PMC11624193, “Coupling cellular drug-target engagement to downstream pharmacology with CeTEAM” (Nature Communications, 2024).
# Counter-ions that a name gives are not always drawn.
# Target: PARP1 L713F-nLuc biosensor (HCT116) (UniProt P09874)
# Test: PARP1 L713F-nLuc/akaLuc ratio relative to DMSO control (biosensor stabilization) (fold change); higher = more PARP1 biosensor stabilization (target engagement / stabilizer), active = hit call of the paper
# Settings: stock concentration (mM; final µM = stock mM x 1): 10; 24 h;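 active = log2 fold change beyond 2 SD from the library mean after excluding viability outliers; inactive = within 2 SD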
# Sequence of PARP1 L713F-nLuc biosensor (HCT116) (P09874 whole entry L713F, looked up): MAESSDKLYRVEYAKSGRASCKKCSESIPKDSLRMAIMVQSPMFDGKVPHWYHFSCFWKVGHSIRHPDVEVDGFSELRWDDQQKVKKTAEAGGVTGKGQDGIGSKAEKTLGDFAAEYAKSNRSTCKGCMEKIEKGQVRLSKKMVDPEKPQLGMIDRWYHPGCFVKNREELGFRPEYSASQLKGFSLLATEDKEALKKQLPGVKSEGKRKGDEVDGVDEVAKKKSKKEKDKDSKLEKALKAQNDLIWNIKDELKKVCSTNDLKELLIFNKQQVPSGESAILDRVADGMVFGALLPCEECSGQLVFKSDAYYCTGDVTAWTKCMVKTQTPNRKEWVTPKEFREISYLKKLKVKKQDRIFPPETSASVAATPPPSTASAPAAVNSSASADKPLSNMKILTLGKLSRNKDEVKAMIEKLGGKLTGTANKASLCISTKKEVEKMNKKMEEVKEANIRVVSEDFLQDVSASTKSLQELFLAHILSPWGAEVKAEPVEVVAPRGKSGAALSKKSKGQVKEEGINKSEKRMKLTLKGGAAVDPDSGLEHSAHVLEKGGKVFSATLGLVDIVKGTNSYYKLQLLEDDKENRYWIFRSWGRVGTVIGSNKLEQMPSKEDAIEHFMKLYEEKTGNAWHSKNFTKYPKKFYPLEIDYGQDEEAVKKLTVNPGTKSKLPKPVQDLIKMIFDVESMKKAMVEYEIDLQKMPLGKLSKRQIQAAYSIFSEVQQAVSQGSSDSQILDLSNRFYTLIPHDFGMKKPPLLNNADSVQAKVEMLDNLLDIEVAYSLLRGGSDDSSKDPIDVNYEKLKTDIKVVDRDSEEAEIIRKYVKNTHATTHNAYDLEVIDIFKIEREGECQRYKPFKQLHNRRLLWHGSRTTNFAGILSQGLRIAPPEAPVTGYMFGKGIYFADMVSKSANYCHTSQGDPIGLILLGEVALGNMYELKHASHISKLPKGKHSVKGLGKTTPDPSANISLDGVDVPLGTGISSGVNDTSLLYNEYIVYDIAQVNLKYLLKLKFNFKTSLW
row,Compound,PARP1 L713F-nLuc/akaLuc ratio
1,COc1ccc2c(=O)c(-c3ccccc3)coc2c1 [7-Methoxyisoflavone],0.63 (inactive)
2,COc1ccc2c(c1)c(C(=O)Nc1cc(C(=O)OC(C)(C)C)ccc1F)cn2C(C)=O,0.714 (inactive)
3,CN1C[C@@H](Nc2cnn(C)c(=O)c2Br)C[C@@H](c2ccccc2)C1,0.711 (inactive)
4,Cc1nc(NC(=O)N2CCC[C@H]2C(N)=O)sc1-c1ccnc(C(C)(C)C(F)(F)F)c1 [Alpelisib (BYL719)],0.761 (inactive)
5,CCS(=O)(=O)N1CCC([C@@H](C)n2c(C)c(C(=O)NCc3c(OC)cc(C)[nH]c3=O)c3ccccc32)CC1,1.51 (inactive)
6,NC(=O)c1cccc(N)c1 [3-Aminobenzamide],0.995 (inactive)
7,CN(C)C[C@@H]1CCn2cc(c3ccccc32)C2=C(C(=O)NC2=O)c2cn(c3ccccc23)CCO1 [Ruboxistaurin (hydrochloride)],0.778 (inactive)
8,O=C(O)CC[C@H](O)C(=O)O [L-2-Hydroxyglutaric acid (disodium)],1.2 (inactive)
9,O=C(Nc1ccc(Cl)cc1)c1cc2ccccc2cc1O [Naphthol AS-E],1.09 (inactive)
10,CCC(Sc1nnc2c(n1)[nH]c1ccccc12)C(=O)N1c2ccccc2Sc2ccccc21 (configuration not stated) [Inauhzin],0.33 (active)
11,CC(=O)Nc1ccc(C(=O)Nc2ccc(F)cc2N)cc1,0.984 (inactive)
12,CS(=O)(=O)N1CCN(Cc2cc3nc(-c4cccc5[nH]ncc45)nc(N4CCOCC4)c3s2)CC1 [Pictilisib (GDC-0941)],0.659 (inactive)
